In PubChem BioAssay (NCATS):
Several values for one entry are separate records, joined by “and”; a condition that tells them apart may be missing. Equal values may be shown once. Records with an inconclusive call do not appear. Activity calls are given as the source filed them. Unless noted, calls follow the shape of the dose curve; as a rule, active = well fitted curve in either direction with a large enough effect (not every such curve was filed as active); inconclusive = small, poorly fitted or top-dose-only effect, or another doubt; inactive = flat fitted curve, though single readings scatter.

Assays:
[1] = AP1 Signaling Pathway (AID 357); conditions: ME-180 AP-1-bla reporter, EGF-induced, beta-lactamase ratio, 5 h;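 also: ME-180 reporter cells stimulated with EGF at its EC50 level; % is scaled to controls: 0 for no effect and ±100 for the full control effect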
Outline: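 A ratiometric CCF4 readout (405 nm excitation; 460 and 530 nm emission) quantified AP-1-driven beta-lactamase in ME-180 cells after 5 h with compound and EC50 EGF; AC50 values were derived for activators and inhibitors.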

[2] = molecular target: Cytochrome P450 1A2 (Homo sapiens) (UniProt P05177); test: p450-cyp1a2 (AID 410; calls by dose curve; also: potency is read from the fitted curve at half-maximal effect;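 as to activity change, negative = inhibition: -100% = full effect of reference inhibitor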)
Sequence of Cytochrome P450 1A2 (Homo sapiens) (P05177 whole entry, looked up): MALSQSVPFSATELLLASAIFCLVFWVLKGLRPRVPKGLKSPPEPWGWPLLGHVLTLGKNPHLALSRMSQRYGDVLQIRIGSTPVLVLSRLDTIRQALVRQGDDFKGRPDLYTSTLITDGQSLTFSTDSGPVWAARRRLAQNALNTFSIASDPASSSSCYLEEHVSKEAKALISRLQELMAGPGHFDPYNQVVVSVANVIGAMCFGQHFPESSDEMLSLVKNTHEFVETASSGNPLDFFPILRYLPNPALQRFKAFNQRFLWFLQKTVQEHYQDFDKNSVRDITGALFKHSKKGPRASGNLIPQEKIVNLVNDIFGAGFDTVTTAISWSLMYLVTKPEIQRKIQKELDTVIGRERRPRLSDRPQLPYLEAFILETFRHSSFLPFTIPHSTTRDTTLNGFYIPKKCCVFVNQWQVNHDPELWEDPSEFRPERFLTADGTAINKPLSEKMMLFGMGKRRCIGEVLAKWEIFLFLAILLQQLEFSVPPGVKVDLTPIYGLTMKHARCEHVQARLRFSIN
Outline: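 Inhibition was calculated relative to 57 uM furafylline (full inhibition). The reaction used human CYP1A2 at 20nM with Luciferin-ME at its Km, 100uM, driven by an NADPH-regenerating system for 60 min at room temperature.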

[3] = NFAT Signaling Pathway (AID 444); conditions: Jurkat NFAT-bla M1, carbachol, beta-lactamase ratio, 5 h;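 also: carbachol stimulus at about its EC50 of 1 µM final; % is scaled to controls: 0 for no effect and ±100 for the full control effect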
Outline: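 Jurkat cells with NFAT-driven β-lactamase reporter and co-expressed M1 receptor, stimulated with carbachol (final 1 uM, ~EC50), compound titration, 5 h at 37 °C. CCF4 loaded 1 h at RT; 460/530 nm ratio gave %activity and AC50.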

[4] = Stat Signaling Pathway (AID 446); conditions: ME-180 SIE beta-lactamase reporter, IL-6 stimulated, 5 h;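 also: ME-180 cervical cancer cells given 40 pM IL-6 alongside compound; SIE-controlled beta-lactamase reporter measured as 460/530 nm FRET emission ratio; % is scaled to controls: 0 for no effect and ±100 for the full control effect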
Outline: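 Reporter line: ME-180 cervical carcinoma, SIE-beta-lactamase. Treatment: compound with 40 pM IL-6, 5 hrs, 37 C, in low-serum OPTI-MEM with 10 mM HEPES pH 7.3. Detection: 460/530 nm fluorescence.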

[5] = molecular target: Glucocorticoid receptor (Homo sapiens) (UniProt P04150); test: GR-GFP Redistribution (AID 450;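 active = compounds whose dose series gives a full or clear partial fitted curve of increased nuclear translocation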; also: potency is read from the fitted curve at half-maximal effect); conditions: U2OS GR-GFP nuclear translocation, laser cytometry, 2 h
Sequence of Glucocorticoid receptor (Homo sapiens) (P04150 whole entry, looked up, the tested form may be a part): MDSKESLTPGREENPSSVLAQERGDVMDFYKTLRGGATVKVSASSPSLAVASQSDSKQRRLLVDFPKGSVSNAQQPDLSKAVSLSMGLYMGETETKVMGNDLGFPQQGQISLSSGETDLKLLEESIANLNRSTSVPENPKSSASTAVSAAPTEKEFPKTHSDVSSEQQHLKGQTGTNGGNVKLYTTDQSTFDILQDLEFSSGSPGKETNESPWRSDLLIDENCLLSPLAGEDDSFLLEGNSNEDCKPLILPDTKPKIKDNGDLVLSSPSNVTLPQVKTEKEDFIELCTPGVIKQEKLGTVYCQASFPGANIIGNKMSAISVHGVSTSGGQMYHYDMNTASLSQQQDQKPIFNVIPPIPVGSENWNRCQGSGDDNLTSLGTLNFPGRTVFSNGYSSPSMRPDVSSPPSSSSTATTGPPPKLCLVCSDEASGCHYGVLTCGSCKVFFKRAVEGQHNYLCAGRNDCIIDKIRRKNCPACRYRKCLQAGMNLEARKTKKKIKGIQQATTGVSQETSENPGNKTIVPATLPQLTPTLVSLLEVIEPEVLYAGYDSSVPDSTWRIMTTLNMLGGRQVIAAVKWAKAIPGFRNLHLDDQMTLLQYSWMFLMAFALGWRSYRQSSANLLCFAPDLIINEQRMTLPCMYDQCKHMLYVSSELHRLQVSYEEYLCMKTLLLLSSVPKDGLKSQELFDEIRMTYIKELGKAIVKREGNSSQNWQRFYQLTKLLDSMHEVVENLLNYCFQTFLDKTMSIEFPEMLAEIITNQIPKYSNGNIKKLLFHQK

[6] = molecular target: Glucocorticoid receptor (Homo sapiens) (UniProt P04150); test: GR-EFC Redistribution (AID 451; calls by dose curve; also: potency is read from the fitted curve at half-maximal effect); conditions: CHO-K1 GR-EFC translocation, beta-gal luminescence, 2 h
Outline: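 CHO-K1 cells expressing nuclear EA and GR-ED fragments of b-gal; compounds titrated up to 46 uM final, 2 h at 37 C. GR nuclear translocation read as complemented b-gal luminescence after 1 h RT detection.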

[7] = molecular target: Mitogen-activated protein kinase 10 (Mus musculus) (UniProt Q61831); test: JNK3 AlphaScreen Assay (AID 530);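 also: kinase came from lysate of stimulated human HepG2 cells; signal reports phosphorylation of biotinylated GST-cJun 1-79 at Ser73 with 10 µM ATP; % is scaled to controls: 0 for no effect and ±100 for the full control effect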
Outline: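 qHTS format: compounds tested as titrations against IL-1beta/TNF-alpha-activated HepG2 lysate JNK3 with biotin-GST-cJun substrate and 10 uM ATP at room temperature. Loss of anti-phospho-cJun AlphaScreen signal indicates inhibition.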

[8] = molecular target: 3',5'-cyclic-AMP phosphodiesterase 4B (Homo sapiens) (UniProt Q07343); test: qHTS Assay for Inhibitors of PDE-IV (AID 607; active = well fitted activation curve with a large enough effect in the main read-out, with a control signal flat, not every such curve was filed as active; also: % of control where 0% means no effect)
Sequence of 3',5'-cyclic-AMP phosphodiesterase 4B (Homo sapiens) (Q07343 whole entry, looked up): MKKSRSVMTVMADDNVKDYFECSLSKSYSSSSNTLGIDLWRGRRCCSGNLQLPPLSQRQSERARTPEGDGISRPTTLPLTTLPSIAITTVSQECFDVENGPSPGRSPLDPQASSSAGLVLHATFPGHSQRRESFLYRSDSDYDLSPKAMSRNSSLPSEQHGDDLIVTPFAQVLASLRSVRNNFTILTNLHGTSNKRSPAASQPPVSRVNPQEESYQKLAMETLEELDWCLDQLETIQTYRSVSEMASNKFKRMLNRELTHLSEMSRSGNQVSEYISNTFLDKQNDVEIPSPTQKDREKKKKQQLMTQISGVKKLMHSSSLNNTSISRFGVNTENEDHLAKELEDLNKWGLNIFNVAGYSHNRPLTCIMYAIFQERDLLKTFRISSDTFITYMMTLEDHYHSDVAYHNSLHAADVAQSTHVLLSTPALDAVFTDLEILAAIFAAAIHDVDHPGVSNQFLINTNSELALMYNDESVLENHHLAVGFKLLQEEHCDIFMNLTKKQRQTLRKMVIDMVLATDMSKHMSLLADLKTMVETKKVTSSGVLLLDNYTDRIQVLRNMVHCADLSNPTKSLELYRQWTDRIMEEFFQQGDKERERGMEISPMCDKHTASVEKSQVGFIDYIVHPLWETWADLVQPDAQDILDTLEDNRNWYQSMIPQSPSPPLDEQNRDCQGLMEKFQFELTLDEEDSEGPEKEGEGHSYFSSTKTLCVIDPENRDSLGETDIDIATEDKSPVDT
Outline: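 Cell-based read-out of cAMP via a modified cyclic nucleotide-gated channel and membrane potential dye (535/590 nm) in HEK293 cells expressing PDE4 endogenously. Compounds tested up to 22.9 uM final; 100 uM RO 20-1724 reference.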

[9] = molecular target: alpha-glucosidase (Oryza sativa, rice) (UniProt Q653V4); test: Counterscreen for Glucocerebrosidase Inhibitors: qHTS Assay for Rice alpha-Glucosidase at pH 5.0 (AID 997; active = well fitted curve in the direction sought with a large enough effect; an effect the other way counts as inactive or inconclusive;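 also: 0% = full activity with enzyme and -100% = basal without enzyme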)
Outline: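 Rice alpha-glucosidase (4 nM final) with 400 uM 4-methylumbelliferyl-alpha-D-glucopyranoside in citrate buffer pH 5.0, 20 min at room temperature, stopped at pH 10; fluorescence 365/440 nm, compounds 0.7 nM–77 uM, AC50 from Hill fits.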

[10] = qHTS Assay for Lipid Storage Modulators (AID 1519; calls by dose curve); conditions: Drosophila S3 cells, BODIPY lipid droplet/cell ratio, laser cytometry, cells loaded with oleic acid; for activity change, negative = inhibition: at 25.7 µM (top of the series)
Outline: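 Cells seeded at 5,000 per well were treated with compounds over a concentration series and loaded with oleic acid (400 uM, as added). Lipid droplet fluorescence (488 nm excitation, 500-530 nm channel) was read by laser-scanning cytometry and normalized to 20 uM Triacsin C.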

[11] = molecular target: Ubiquitin carboxyl-terminal hydrolase 1 (Homo sapiens) (UniProt O94782); test: Inhibitors of USP1/UAF1: Pilot qHTS (AID 504865; active = well fitted curve in the direction sought with a large enough effect; an effect the other way counts as inactive or inconclusive;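 also: rhodamine fluorescence freed from ubiquitin-rhodamine substrate followed over time; top concentration of the series differs between compounds; % is scaled to controls: 0 for no effect and ±100 for the full control effect; nearly all actives have a fitted effect of over 35% in size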)
Sequence of Ubiquitin carboxyl-terminal hydrolase 1 (Homo sapiens) (O94782 whole entry, looked up): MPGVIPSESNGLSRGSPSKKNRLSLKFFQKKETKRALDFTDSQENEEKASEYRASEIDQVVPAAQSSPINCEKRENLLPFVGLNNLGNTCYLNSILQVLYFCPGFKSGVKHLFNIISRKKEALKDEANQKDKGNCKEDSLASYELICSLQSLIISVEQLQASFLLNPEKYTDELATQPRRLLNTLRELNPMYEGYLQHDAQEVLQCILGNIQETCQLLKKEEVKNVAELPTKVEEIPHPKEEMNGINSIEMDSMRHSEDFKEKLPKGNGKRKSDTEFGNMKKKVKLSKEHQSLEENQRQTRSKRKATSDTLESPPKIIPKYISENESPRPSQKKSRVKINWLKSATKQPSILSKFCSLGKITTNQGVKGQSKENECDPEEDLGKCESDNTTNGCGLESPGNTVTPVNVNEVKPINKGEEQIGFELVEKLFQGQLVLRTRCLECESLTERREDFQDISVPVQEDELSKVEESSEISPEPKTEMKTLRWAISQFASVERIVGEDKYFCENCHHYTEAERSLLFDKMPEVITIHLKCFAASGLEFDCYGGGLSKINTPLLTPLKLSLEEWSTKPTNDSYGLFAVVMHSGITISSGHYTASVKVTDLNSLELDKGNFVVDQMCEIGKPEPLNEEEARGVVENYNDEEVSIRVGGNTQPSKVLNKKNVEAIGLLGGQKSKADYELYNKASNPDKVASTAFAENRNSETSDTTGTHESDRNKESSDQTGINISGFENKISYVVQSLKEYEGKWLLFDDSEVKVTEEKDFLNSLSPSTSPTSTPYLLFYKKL
Outline: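 USP1/UAF1 complex at 1 nM preincubated 15 min at room temperature with compound, then Ub-Rho substrate added at 150 nM final. Fluorescence (480/540 nm) read kinetically in 50 mM HEPES pH 7.8, 0.5 mM EDTA, 1 mM TCEP, 0.1 mg/ml BSA, 0.01% Tween-20.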

[12] = molecular target: ATP-dependent 6-phosphofructokinase (Trypanosoma brucei brucei) (UniProt O15648); test: qHTS Assay to Find Inhibitors of T. brucei phosphofructokinase: hit validation (AID 492961; active = well fitted curve in the direction sought with a large enough effect; an effect the other way counts as inactive or inconclusive; also: % is scaled to controls: 0 for no effect and ±100 for the full control effect)
Sequence of ATP-dependent 6-phosphofructokinase (Trypanosoma brucei brucei) (O15648 whole entry, looked up): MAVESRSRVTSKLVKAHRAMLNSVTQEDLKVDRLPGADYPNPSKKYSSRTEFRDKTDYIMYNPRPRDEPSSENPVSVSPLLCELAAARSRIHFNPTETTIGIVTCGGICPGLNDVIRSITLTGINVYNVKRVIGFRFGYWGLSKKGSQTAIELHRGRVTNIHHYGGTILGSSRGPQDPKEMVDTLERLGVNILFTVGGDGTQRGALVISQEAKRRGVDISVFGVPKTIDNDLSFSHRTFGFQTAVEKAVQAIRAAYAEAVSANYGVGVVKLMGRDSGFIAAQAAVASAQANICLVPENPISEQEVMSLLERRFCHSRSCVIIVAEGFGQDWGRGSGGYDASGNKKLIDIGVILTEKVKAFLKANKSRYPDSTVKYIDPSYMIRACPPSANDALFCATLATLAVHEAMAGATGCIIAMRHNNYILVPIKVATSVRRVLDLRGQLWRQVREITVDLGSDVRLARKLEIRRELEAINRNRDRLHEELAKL
Outline: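 Luminescence from ADP-Glo reports ADP generated as T. brucei PFK (1.25 nM) phosphorylates 0.5 mM fructose-6-phosphate using 0.1 mM ATP. Reactions ran 45 min at room temperature, pH 8.0.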

[13] = molecular target: Luciferin 4-monooxygenase (Photinus pyralis) (UniProt P08659); test: Biochemical firefly luciferase enzyme assay for NPC (AID 624030; active = well fitted curve in the direction sought with a large enough effect; an effect the other way counts as inactive or inconclusive;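 also: purified P. pyralis luciferase at 10 nM with luciferin and ATP substrate; 0% = DMSO and -100% = full luciferase inhibition by PTC124 control; nearly all actives have a fitted effect of over 70% in size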)
Sequence of Luciferin 4-monooxygenase (Photinus pyralis) (P08659 whole entry, looked up): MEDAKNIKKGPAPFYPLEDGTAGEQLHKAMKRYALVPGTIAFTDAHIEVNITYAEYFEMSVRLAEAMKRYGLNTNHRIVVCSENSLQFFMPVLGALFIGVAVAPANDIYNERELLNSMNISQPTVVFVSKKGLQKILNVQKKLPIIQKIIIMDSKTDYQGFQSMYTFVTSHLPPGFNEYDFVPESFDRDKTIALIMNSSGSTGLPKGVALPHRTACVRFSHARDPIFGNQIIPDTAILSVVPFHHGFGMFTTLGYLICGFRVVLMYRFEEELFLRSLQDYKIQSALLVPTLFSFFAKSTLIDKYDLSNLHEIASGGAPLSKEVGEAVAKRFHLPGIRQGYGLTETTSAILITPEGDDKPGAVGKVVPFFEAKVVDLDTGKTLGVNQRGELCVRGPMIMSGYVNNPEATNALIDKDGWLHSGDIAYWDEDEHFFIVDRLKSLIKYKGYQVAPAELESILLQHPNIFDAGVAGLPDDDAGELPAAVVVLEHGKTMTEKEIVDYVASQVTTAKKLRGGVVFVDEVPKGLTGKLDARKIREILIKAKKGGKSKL
Outline: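 Purified P. pyralis luciferase at 10 nM in 50 mM Tris Acetate (final), luminescence read within 5 minutes of enzyme addition to compounds. Activity normalised to PTC124 versus DMSO; concentration-response curves classed by r2, magnitude and activity.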

[14] = qHTS profiling for inhibitors of Plasmodium falciparum proliferation (AID 504749; active = well fitted curve in the direction sought with a large enough effect; an effect the other way counts as inactive or inconclusive;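 also: 0% = DMSO vehicle and full inhibition = artemisinin control; nearly all actives have a fitted effect of over 60% in size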); conditions: P. falciparum in erythrocytes, SYBR Green DNA, 72 h, at 28.7 µM (top of the series)
Outline: (§1)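 Readout was DNA-dye fluorescence from lysed cultures, ex 485/em 535 nm. Parasitized red cells had grown 72 h with compound; data scaled between 0.29 uM artemisinin and DMSO wells and corrected using vehicle-only plates.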

AS120 = test: as above; conditions: P. falciparum in erythrocytes, SYBR Green DNA, 72 h; series mostly up to 28.7 µM
Outline: as §1

CP238 = test: as above; conditions: P. falciparum in erythrocytes, SYBR Green DNA, 72 h; series mostly up to 12.8 µM
Outline: as §1

CP250 = test: as above; conditions: P. falciparum in erythrocytes, SYBR Green DNA, 72 h; series mostly up to 12.8 µM
Outline: as §1

CP262 = test: as above; conditions: P. falciparum in erythrocytes, SYBR Green DNA, 72 h; series mostly up to 12.8 µM
Outline: as §1

CP265 = test: as above; conditions: P. falciparum in erythrocytes, SYBR Green DNA, 72 h; series mostly up to 12.8 µM
Outline: as §1

FAB9 = test: as above; conditions: P. falciparum in erythrocytes, SYBR Green DNA, 72 h; series mostly up to 12.8 µM
Outline: as §1

[15] = measured here: cell count channel max response
[16] = measured here: lipid channel max response

N[C@H](C(=O)N[C@@H]1C(=O)N2C(C(=O)O)=C(Cl)CS[C@@H]12)c1ccccc1
-3.03% and 9.1%: max response [10, 16]
inactive: activity change, negative = inhibition ([1]; at 17.2 µM (top of the series)) 6.26% and -9.38% | activity change, negative = inhibition ([1]; at 38 µM (top of the series)) -4.53% | Potency [2] | activity change, negative = inhibition ([3]; at 17.2 µM (top of the series)) -10.5% and 0.734% | activity change, negative = inhibition ([3]; at 38 µM (top of the series)) 5.52% | activity, negative = inhibition ([4]; at 17.2 µM (top of the series)) -10.4% and 2.37% | activity, negative = inhibition ([4]; at 38 µM (top of the series)) 22.7% | Potency [5] > 46 µM and > 20.6 µM | Potency [6] > 46 µM and > 20.6 µM | Potency [7] | Potency [8] | outcome [9] | activity change, negative = inhibition [10] -0.721% and -1.78% | Potency [11]
-2.76% and 11.1%: max response [10, 15]

C[C@@H](COc1ccccc1)N(CCCl)Cc1ccccc1
active: Potency [2] 12.6 µM
inactive: activity change, negative = inhibition ([1]; at 17.2 µM (top of the series)) -0.257% | activity change, negative = inhibition ([1]; at 38 µM (top of the series)) 0.967% | activity change, negative = inhibition ([3]; at 17.2 µM (top of the series)) -10.8% | activity change, negative = inhibition ([3]; at 38 µM (top of the series)) -22.8% | activity, negative = inhibition ([4]; at 7.69 µM (top of the series) unless noted) 1.89% [at 17.2 µM] | Potency [5] > 46 µM and > 20.6 µM | Potency [6] > 46 µM and > 20.6 µM | Potency [7] | Potency [8] | outcome [9] | activity change, negative = inhibition [10] 0.574%
-7.22%: max response [10, 15]
-6.85%: max response [10, 16]

O=C(C1CCCCC1)N1CC(=O)N2CCc3ccccc3[C@@H]2C1
3.5%: max response [10, 15]
active: Potency [2] 12.6 µM and 10 µM
8.95%: max response [10, 16]
inactive: activity change, negative = inhibition ([1]; at 17.2 µM (top of the series)) 6.31% | activity change, negative = inhibition ([1]; at 38 µM (top of the series)) -5.21% | activity change, negative = inhibition ([3]; at 17.2 µM (top of the series)) 3.18% | activity change, negative = inhibition ([3]; at 38 µM (top of the series)) -8.74% | activity, negative = inhibition ([4]; at 17.2 µM (top of the series)) -1.88% | activity, negative = inhibition ([4]; at 38 µM (top of the series)) -0.96% | Potency [5] > 46 µM and > 20.6 µM | Potency [6] > 46 µM and > 20.6 µM | Potency [7] | Potency [8] | activity change, negative = inhibition [10] 1.99% | outcome [12] | outcome [13]

O=C(O)CNC(=O)[C@@H](CS)Cc1ccccc1
-4.92%: max response [10, 16]
inactive: activity change, negative = inhibition ([1]; at 17.2 µM (top of the series)) 1.14% | activity change, negative = inhibition ([1]; at 38 µM (top of the series)) -1.37% | Potency [2] | activity change, negative = inhibition ([3]; at 17.2 µM (top of the series)) 3.12% | activity change, negative = inhibition ([3]; at 38 µM (top of the series)) -2.03% | activity, negative = inhibition ([4]; at 17.2 µM (top of the series)) 14.5% | activity, negative = inhibition ([4]; at 38 µM (top of the series)) 26.3% | Potency [5] > 46 µM and > 20.6 µM | Potency [6] > 46 µM and > 20.6 µM | Potency [7] | Potency [8] | outcome [9] | activity change, negative = inhibition [10] -1.09%
-2.84%: max response [10, 15]

CCn1cc(C(=O)O)c(=O)c2cc(F)c(N3CCN[C@@H](C)C3)c(F)c21
-2.23%: max response [10, 15]
-3.89%: max response [10, 16]
inactive: activity change, negative = inhibition ([1]; at 17.2 µM (top of the series)) -0.628% | activity change, negative = inhibition ([1]; at 38 µM (top of the series)) 12.1% | Potency [2] | activity change, negative = inhibition ([3]; at 17.2 µM (top of the series)) -8.67% | activity change, negative = inhibition ([3]; at 38 µM (top of the series)) -2.78% | activity, negative = inhibition ([4]; at 17.2 µM (top of the series)) 9.73% | activity, negative = inhibition ([4]; at 38 µM (top of the series)) 26.7% | Potency [5] > 46 µM and > 20.6 µM | Potency [6] > 46 µM and > 20.6 µM | Potency [7] | Potency [8] | outcome [9] | activity change, negative = inhibition [10] -0.691% | outcome [12] | Potency [11] | outcome [13] | activity, negative = inhibition ([14]; parasite line A) 5.09% | activity, negative = inhibition ([14]; parasite line B) 0.537% | Potency (AS120) | Potency (CP238) | Potency (CP250) | Potency (CP262) | Potency (CP265) | Potency (FAB9)
